Measurements published in PubChem BioAssay AID1159580 (chemical genetic matrix, 2015).
The whole screen tested about 5,500 compounds, of which about 2,000 (36%) were called active. Inconclusive results (about 18%) are left out. Rule as the data show it: active = normalized growth mostly below about 0.91 (no sharp cut-off); inconclusive = no clear call, values can overlap the other calls; inactive = mostly above about 0.92. The list shows a part of the results.

Test: chemical genetic growth profiling, strain panel (AID 1159580);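 also: tested at 20 µM; growth read once vehicle control cultures reached saturation at 30 °C; 1 = growth at the plate median or of vehicle wells; lower values mean less growth of the strain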
Details: growth OD

Measured: normalized growth

O=c1c(-c2ccc3c(c2)OCO3)coc2cc(O)ccc12
inactive: S. cerevisiae deletion strains, locus YJR043C, strain POL32, active compounds read low 1 | S. cerevisiae deletion strains, locus YJR075W, strain HOC1, active compounds read low 1.02 | S. cerevisiae deletion strains, locus YKL009W, strain mrt4, active compounds read low 0.963 | S. cerevisiae deletion strains, locus YKL068W, active compounds read low 0.994 | S. cerevisiae deletion strains, locus YKL085W, strain MDH1 (second series), active compounds read low 0.995 | S. cerevisiae deletion strains, locus YKL085W, strain MDH1, active compounds read low 0.995 | S. cerevisiae deletion strains, locus YKL160W, strain elf1, active compounds read low 0.983 | S. cerevisiae deletion strains, locus YKL190W, strain CNB1, active compounds read low 1 | S. cerevisiae deletion strains, locus YKR001C, strain vps1, active compounds read low 0.969 | S. cerevisiae deletion strains, locus YKR026C, strain gcn3, active compounds read low 0.98 | S. cerevisiae deletion strains, locus YKR091W, strain srl3, active compounds read low 0.998 | S. cerevisiae deletion strains, locus YLL001W, strain dnm1, active compounds read low 0.977 | S. cerevisiae deletion strains, locus YLL026W, active compounds read low 0.989 | S. cerevisiae deletion strains, locus YLL041C, strain sdh2, active compounds read low 0.995 | S. cerevisiae deletion strains, locus YLR027C, strain aat2, active compounds read low 0.987 | S. cerevisiae deletion strains, locus YLR039C, strain RIC1, active compounds read low 0.969 | S. cerevisiae deletion strains, locus YLR058C, strain SHM2, active compounds read low 0.994 | S. cerevisiae deletion strains, locus YLR102C, strain apc9, active compounds read low 0.987 | S. cerevisiae deletion strains, locus YLR221C, strain rsa3, active compounds read low 0.994 | S. cerevisiae deletion strains, locus YLR258W, strain gsy2, active compounds read low 0.981 | S. cerevisiae deletion strains, locus YLR262C, strain YPT6 (second series), active compounds read low 0.957 | S. cerevisiae deletion strains, locus YLR262C, strain YPT6, active compounds read low 0.994 | S. cerevisiae deletion strains, locus YLR268W, strain sec22, active compounds read low 0.981 | S. cerevisiae deletion strains, locus YLR320W, strain mms22, active compounds read low 0.957 | S. cerevisiae deletion strains, locus YLR330W, strain CHS5, active compounds read low 1 | S. cerevisiae deletion strains, locus YLR342W, strain FKS1 (second series), active compounds read low 0.981 | S. cerevisiae deletion strains, locus YLR342W, strain FKS1, active compounds read low 0.98 | S. cerevisiae deletion strains, locus YLR357W, strain rsc2, active compounds read low 0.965 | S. cerevisiae deletion strains, locus YLR370C, strain arc18, active compounds read low 1 | S. cerevisiae deletion strains, locus YLR371W, strain rom2, active compounds read low 0.981 | S. cerevisiae deletion strains, locus YLR384C, strain iki3, active compounds read low 0.971 | S. cerevisiae deletion strains, locus YLR418C, strain cdc73, active compounds read low 0.984 | S. cerevisiae deletion strains, locus YML016C, strain PPZ1, active compounds read low 0.985 | S. cerevisiae deletion strains, locus YML032C, strain rad52, active compounds read low 0.969 | S. cerevisiae deletion strains, locus YML120C, strain ndi1, active compounds read low 0.995 | S. cerevisiae deletion strains, locus YML124C, strain tub3, active compounds read low 0.976 | S. cerevisiae deletion strains, locus YMR058W, strain fet3, active compounds read low 1 | S. cerevisiae deletion strains, locus YMR078C, strain ctf18, active compounds read low 0.967 | S. cerevisiae deletion strains, locus YMR125W, strain sto1, active compounds read low 0.986 | S. cerevisiae deletion strains, locus YMR129W, active compounds read low 0.997 | S. cerevisiae deletion strains, locus YMR205C, strain PFK2, active compounds read low 0.978 | S. cerevisiae deletion strains, locus YMR223W, strain ubp8, active compounds read low 0.976 | S. cerevisiae deletion strains, locus YMR231W, strain pep5, active compounds read low 1 | S. cerevisiae deletion strains, locus YMR263W, strain SAP30, active compounds read low 1.01 | S. cerevisiae deletion strains, locus YMR307W, strain GAS1, active compounds read low 0.974 | S. cerevisiae deletion strains, locus YNL067W, strain RPL9B, active compounds read low 1.03 | S. cerevisiae deletion strains, locus YNL071W, strain lat1, active compounds read low 0.996 | S. cerevisiae deletion strains, locus YNL128W, strain TEP1, active compounds read low 1.02 | S. cerevisiae deletion strains, locus YNL153C, strain GIM3, active compounds read low 1.01 | S. cerevisiae deletion strains, locus YNL209W, strain ssb2, active compounds read low 0.987 | S. cerevisiae deletion strains, locus YNL233W, strain BNI4, active compounds read low 0.997 | S. cerevisiae deletion strains, locus YNL248C, strain rpa49, active compounds read low 0.987 | S. cerevisiae deletion strains, locus YNL250W, strain rad50, active compounds read low 0.989 | S. cerevisiae deletion strains, locus YNL271C, strain bni1, active compounds read low 0.992 | S. cerevisiae deletion strains, locus YNL298W, strain CLA4, active compounds read low 0.981 | S. cerevisiae deletion strains, locus YNL307C, strain MCK1, active compounds read low 0.948 | S. cerevisiae deletion strains, locus YNL322C, strain KRE1 (second series), active compounds read low 0.992 | S. cerevisiae deletion strains, locus YNL322C, strain KRE1, active compounds read low 0.999 | S. cerevisiae deletion strains, locus YNR049C, strain mso1, active compounds read low 0.996 | S. cerevisiae deletion strains, locus YNR052C, strain pop2, active compounds read low 0.975 | S. cerevisiae deletion strains, locus YOL006C, strain TOP1, active compounds read low 1.01 | S. cerevisiae deletion strains, locus YOL012C, strain htz1 1.06 | S. cerevisiae deletion strains, locus YOL147C, strain pex11, active compounds read low 0.976 | S. cerevisiae deletion strains, locus YOR001W, strain rrp6, active compounds read low 0.991 | S. cerevisiae deletion strains, locus YOR061W, strain CKA2, active compounds read low 0.981 | S. cerevisiae deletion strains, locus YOR069W, strain VPS5, active compounds read low 0.991 | S. cerevisiae deletion strains, locus YOR070C, strain gyp1, active compounds read low 0.99 | S. cerevisiae deletion strains, locus YOR080W, strain dia2, active compounds read low 0.981 | S. cerevisiae deletion strains, locus YOR083W, strain WHI5, active compounds read low 1 | S. cerevisiae deletion strains, locus YOR106W, strain vam3, active compounds read low 0.986 | S. cerevisiae deletion strains, locus YOR136W, strain idh2, active compounds read low 0.985 | S. cerevisiae deletion strains, locus YOR144C, strain elg1, active compounds read low 0.98 | S. cerevisiae deletion strains, locus YOR184W, strain ser1, active compounds read low 0.994 | S. cerevisiae deletion strains, locus YOR265W, strain rbl2, active compounds read low 0.991 | S. cerevisiae deletion strains, locus YOR270C, strain vph1, active compounds read low 1.02 | S. cerevisiae deletion strains, locus YOR290C, strain snf2, active compounds read low 0.958 | S. cerevisiae deletion strains, locus YOR316C, strain cot1, active compounds read low 0.976 | S. cerevisiae deletion strains, locus YPL051W, strain arl3, active compounds read low 0.99 | S. cerevisiae deletion strains, locus YPL055C, strain LGE1, active compounds read low 1.03 | S. cerevisiae deletion strains, locus YPL078C, strain atp4, active compounds read low 0.995 | S. cerevisiae deletion strains, locus YPL106C, strain sse1, active compounds read low 0.97 | S. cerevisiae deletion strains, locus YPL240C, strain hsp82, active compounds read low 0.988 | S. cerevisiae deletion strains, locus YPL241C, strain CIN2, active compounds read low 0.999 | S. cerevisiae deletion strains, locus YPR119W, strain clb2, active compounds read low 0.985 | S. cerevisiae deletion strains, locus YPR141C, strain kar3, active compounds read low 0.986 | S. cerevisiae deletion strains, locus YPR163C, strain tif3, active compounds read low 0.978 | S. cerevisiae deletion strains, locus YPR167C, strain met16, active compounds read low 0.982 | S. cerevisiae deletion strains, strain wtn01, active compounds read low 0.983 | S. cerevisiae strains, strain wild type, active compounds read low 0.995
